FBW7 act: activators of human E3 ligase FBW7. actives 0.13% (n = 650,000). normalized activity (activation), % at 26.1 µM. AlphaScreen FBW7–phospho-cyclin E peptide binding, activator screen. Q969H0; in the data active = normalized activity above about 1.9%;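 note: purified mutant Fbw7 with reduced substrate affinity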
MITF primary: inhibitors of human MITF; O75030; AlphaScreen MITF homodimerization, bead proximity signal; inhibition, % at 2.6 µM; actives 0.91% (n = 650,000); AID 1259374; in the data active = inhibition above about 50%;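 note: 0% = vehicle wells with protein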
TEAD-YAP inh: TEAD-YAP interaction inhibition. HEK-TIYL cells, TEAD-Gal4/YAP UAS-luciferase luminescence. inhibition, % at 9.12 µM. actives 1.4% (n = 640,000); in the data active = inhibition above about 32%;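 note: 0% = median of test compound wells and 100% = reference inhibitor wells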
GPR151 ag: activators of human GPR151 | Q8TDV0 | PathHunter beta-arrestin GPR151 cells, luminescence | activation, % at 11.2 µM | actives 1% (n = 650,000) | AID 1508602; in the data active = activation above about 4.9%;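 note: 0% = median of compound wells and 100% = cells with positive control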
Target sequence (Q8TDV0 whole entry, looked up): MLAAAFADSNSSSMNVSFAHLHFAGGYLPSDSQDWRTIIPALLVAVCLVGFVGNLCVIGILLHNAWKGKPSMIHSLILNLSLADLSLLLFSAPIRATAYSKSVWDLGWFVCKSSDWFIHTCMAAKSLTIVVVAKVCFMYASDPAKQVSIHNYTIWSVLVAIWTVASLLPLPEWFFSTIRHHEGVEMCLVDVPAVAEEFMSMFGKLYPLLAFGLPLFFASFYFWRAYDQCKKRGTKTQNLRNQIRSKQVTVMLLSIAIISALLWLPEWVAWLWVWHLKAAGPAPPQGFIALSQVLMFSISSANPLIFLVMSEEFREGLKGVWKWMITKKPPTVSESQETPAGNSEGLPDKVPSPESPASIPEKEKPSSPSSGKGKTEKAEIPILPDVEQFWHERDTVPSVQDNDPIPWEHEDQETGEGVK
GPR151 conf act: human GPR151 activation, confirmation screen; shares compounds with GPR151 ag; GPR151 PathHunter beta-arrestin cells, luminescence, 90 min; % of EA-reagent control over plate median; activation, % at 11.2 µM; 6,700 tested, under 10 active;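 active = mean percent activation across replicates above the confirmation screen cutoff of 4.91%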
GPR119 ag: activates human GPR119 in a GPR151 counter-screen; AID 1508611; actives 0.3% (n = 6,700); activation, % at 11.2 µM; shares compounds with GPR151 ag; GPR119 PathHunter beta-arrestin cells, luminescence, 90 min; 0 = compound-well median, 100 = enzyme-acceptor control;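 active = mean percent activation in the counterscreen above 29.09%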;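 note: counterscreen on off-target GPR119 to flag nonselective hits from the GPR151 activator screen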
Active calls of the source: *. Rows were chosen to be rich in hits. Some 3.4% of all compounds tested hit in one or more screens of this group.

For CN1CCN(c2cc(N3CCN(CCC#N)CC3)c([N+](=O)[O-])cc2F)CC1 the results were FBW7 act 0, MITF primary 5, TEAD-YAP inh 9 and GPR151 ag 0.
For N#Cc1c(-c2ccco2)cc(C2CC2)nc1N the results were FBW7 act 0, MITF primary -8, TEAD-YAP inh -18 and GPR151 ag 0.
For c1ccc(OCCNc2ncnc3nc(N4CCN(c5ccccn5)CC4)[nH]c23)cc1 the results were FBW7 act 0, MITF primary 12, TEAD-YAP inh 1 and GPR151 ag 3.
Screening CN1[C@@H](C(=O)Nc2cccnc2)C[C@@H](c2ccc(F)cc2)NS1(=O)=O returned FBW7 act 0, MITF primary 12, TEAD-YAP inh -5 and GPR151 ag 0.
CC(C)(C)c1nc(Cc2ccc([N+](=O)[O-])cc2)no1 was read as FBW7 act 0, MITF primary -1, TEAD-YAP inh 0, GPR151 ag 8.6*, GPR151 conf act -1 and GPR119 ag 2.
C=CCn1c(SCC(=O)Nc2sc3c(c2C(=O)OCC)CCCCC3)nc2sc(-c3ccccc3)cc2c1=O was read as FBW7 act 0, MITF primary -4, TEAD-YAP inh -3, GPR151 ag 6.3*, GPR151 conf act 1 and GPR119 ag 18.
`O=C(CN1CCCC1)Nc1c2c(nc3ccccc13)N(Cc1ccccc1)CC2` gave FBW7 act 0, MITF primary 30, TEAD-YAP inh 8 and GPR151 ag 0.
For COc1cccc(N2C(=O)CN(Cc3ccc(F)cc3)CC2C)c1 (centres undefined) the results were FBW7 act 0, MITF primary 11, TEAD-YAP inh -1 and GPR151 ag 0.
COCCNC(=O)CN(C(=O)CCC(=O)Nc1nccs1)c1ccc2c(c1)OCO2 was read as FBW7 act 0, MITF primary -4, TEAD-YAP inh 1, GPR151 ag 7.3*, GPR151 conf act 1 and GPR119 ag 11.
For CC1=CC(C)C2COC(c3ccccc3O)C1C2 (centres undefined) the results were FBW7 act 0, MITF primary -1, TEAD-YAP inh 3, GPR151 ag 5.3*, GPR151 conf act 0 and GPR119 ag -5.
Screening CCOC(=O)c1sc2nccc(N(C)C)c2c1N returned FBW7 act 0, MITF primary 3, TEAD-YAP inh -18 and GPR151 ag 2.
CC(C)n1c(C(F)(F)F)nc2ccccc21 was read as FBW7 act 0, MITF primary 10, TEAD-YAP inh 6, GPR151 ag 5.2*, GPR151 conf act 2 and GPR119 ag 9.
Screening O=C1N[C@@H](Cc2c[nH]c3ccccc23)C(=O)N2CCN(C(=O)c3ccc(F)cc3)C[C@H]12 returned FBW7 act 0, MITF primary 16, TEAD-YAP inh -2, GPR151 ag 6.4*, GPR151 conf act 1 and GPR119 ag 8.
Screening CC(C)CCNC(=O)C1CC(=O)N(C2CCCCCC2)C1 (centres undefined) returned FBW7 act 0, MITF primary 1, TEAD-YAP inh 0, GPR151 ag 10*, GPR151 conf act 0 and GPR119 ag 2.
CCOc1cc(N2CCOCC2)c(OCC)cc1NC(=O)c1cccc([N+](=O)[O-])c1C was read as FBW7 act 0, MITF primary -1, TEAD-YAP inh 4 and GPR151 ag 3.
CCCS(=O)(=O)c1c(S(=O)(=O)CCC)c2ccc(C(C)=O)cn2c1C(=O)c1ccc(C)cc1 was read as FBW7 act 0, MITF primary 15, TEAD-YAP inh 5 and GPR151 ag 1.
`Cn1c(=O)c2c(nc(-n3ccnc3)n2Cc2ccc([N+](=O)[O-])cc2)n(C)c1=O` gave FBW7 act 0, MITF primary 16, TEAD-YAP inh -1, GPR151 ag 5.0*, GPR151 conf act 1 and GPR119 ag 22.
`COC(=O)c1c(C)oc2ccc(NS(=O)(=O)c3ccc(Cl)cc3)cc12` gave FBW7 act 0, MITF primary -5, TEAD-YAP inh 16 and GPR151 ag 0.
For O=C(Nc1cccc(N2CCC(NCc3cccnc3)CC2)c1)C1CC1 the results were FBW7 act 0, MITF primary 0, TEAD-YAP inh -9, GPR151 ag 5.5*, GPR151 conf act 1 and GPR119 ag 19.
CC(=O)CC(C)C(=O)N1CCCC(c2nc(C)ncc2-c2cccc(C)c2)C1 (centres undefined) was read as FBW7 act 0, MITF primary 0, TEAD-YAP inh -3, GPR151 ag 6.4*, GPR151 conf act 1 and GPR119 ag -2.
`c1cc2c(cc1CN1CCN(c3nc(NC4CC4)c4ncn(C5CCCCC5)c4n3)CC1)OCO2` gave FBW7 act 0, MITF primary 14, TEAD-YAP inh 3 and GPR151 ag 0.
Cc1ncc(CO)c(/C=N/Nc2ccc(C(F)(F)F)cc2[N+](=O)[O-])c1O was read as FBW7 act 0, MITF primary -10, TEAD-YAP inh 4 and GPR151 ag 1.
CC(C)n1c(=S)[nH]c2c(sc3ccc([N+](=O)[O-])cc32)c1=O was read as FBW7 act 0, MITF primary -5, TEAD-YAP inh 8 and GPR151 ag 1.
`CC(C)(C)c1ccc(C(=O)On2c(-c3ccccc3F)nc3ccccc3c2=O)cc1` gave FBW7 act 0, MITF primary 3, TEAD-YAP inh 0, GPR151 ag 5.9*, GPR151 conf act 1 and GPR119 ag 14.
For COc1cccc(NC(=O)c2cccn(OCc3ccccc3F)c2=O)c1 the results were FBW7 act 0, MITF primary -30, TEAD-YAP inh -17, GPR151 ag 6.2*, GPR151 conf act 0 and GPR119 ag 6.
Screening COc1ccc(CCNc2nc(Nc3ccc(N4CCOCC4)cc3)nc3c2ncn3-c2ccccc2)cc1 returned FBW7 act 0, MITF primary 12, TEAD-YAP inh 12, GPR151 ag 6.5*, GPR151 conf act 0 and GPR119 ag 10.
For COc1ccc(-c2ccc3c(c2)COC2(CCN(C(=O)C4CC4)CC2)O3)cc1OC the results were FBW7 act 0, MITF primary -2, TEAD-YAP inh -2 and GPR151 ag 0.
For Cc1ccc(NC(=O)C(=O)N/N=C/c2ccc(F)cc2)c(C)c1 the results were FBW7 act 0, MITF primary -5, TEAD-YAP inh -11 and GPR151 ag 1.
For Cc1ccc2oc(-c3cccc(NC(=S)NC(=O)c4ccc(Cl)cc4)c3C)nc2c1 the results were FBW7 act 0, MITF primary 2, TEAD-YAP inh -32, GPR151 ag 5.3*, GPR151 conf act 0 and GPR119 ag 4.
